Compounds with a hit are over-represented: about 4.8% of the library has one in this group of screens.
DAX1 inh-1: NR0B1 (DAX1) inhibition | P51843 | HEK293 Gal4-DAX1 luciferase reporter, luminescence | inhibition, % at 6.75 µM | 340,000 tested, 0.99% active;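 active means inhibition above the mean over all tested compounds plus 3 SD, cut at about 4.2% in these data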;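 further: inhibition shows as a rise in luminescence from relieved DAX1 repression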
Target sequence (P51843 207-470 limits assumed): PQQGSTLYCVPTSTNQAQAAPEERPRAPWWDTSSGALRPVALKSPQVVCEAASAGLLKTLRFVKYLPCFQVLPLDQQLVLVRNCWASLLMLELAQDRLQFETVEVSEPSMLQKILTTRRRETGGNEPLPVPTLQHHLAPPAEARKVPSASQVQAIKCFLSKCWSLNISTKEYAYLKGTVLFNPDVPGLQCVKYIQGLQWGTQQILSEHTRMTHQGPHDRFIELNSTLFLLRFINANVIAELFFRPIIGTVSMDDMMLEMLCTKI
ssDAF12 agonist: activates DAF-12 receptor from parasite S. stercoralis. HEK293 ssDAF-12/GRIP1 lit1-tk-luc reporter, luminescence; % of 3 µM dafachronic acid response. activation, % at 6.8 µM. 370,000 tested, 1% active;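 active means activation above the mean over all tested compounds plus 3 SD, cut at about 0.9% in these data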
hgDAF12 agonist: agonists of H. glycines DAF-12 nuclear receptor; HEK293 GAL4-hgDAF12 UAS-luciferase reporter, agonist luminescence; normalized to butyrate control; activation, % at 6.8 µM; 370,000 tested, 1.8% active; AID 687014;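 active means activation above a cutoff set at the mean of all screened compounds plus 3 SD, cut at about 10% in these data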
DAX1 inh-2: DAX1 (NR0B1) inhibition, primary screen; HEK293T StAR-luciferase reporter, SF-1/DAX-1 repression relief; inhibition, % at 6.8 µM; 370,000 tested, 1.1% active;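 active means inhibition above the mean over all tested compounds plus 3 SD, cut at about 3.6% in these data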;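 further: higher inhibition means more luminescence from relief of DAX-1 repression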
SMARCA2 act: activators of SMARCA2 function; activation, % at 9.1 µM; AID 652017; MG213 cells, MMTV-luciferase reporter, dexamethasone, overnight; 370,000 tested, 1% active; in the data active means activation above about 7.8%
hcDAF-12 act: activators of H. contortus DAF-12 nuclear receptor; HEK293 hcDAF-12 lit1-tk-luc reporter, luminescence; 0% DMSO, 100% Δ7-dafachronic acid; activation, % at 6.8 µM; 370,000 tested, 1.4% active;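 active means activation above the mean of all tested compounds plus 3 SD, cut at about 5.5% in these data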
DAX1 inh confirm: NR0B1 (human) inhibition, confirmation; HEK293T StAR-promoter luciferase reporter, SF-1/DAX-1 repression; inhibition, % at 6.8 µM; shares compounds with DAX1 inh-2; 2,400 tested, 87% active;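 active means inhibition above the average of every tested compound plus 3 SD, cut at about 3.8% in these data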;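 further: active compounds raise luminescence by relieving repression of the StAR reporter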
SF1 mutant ctr: nonselective inhibitor or artifact in SF-1 mutant DAX1 counter-screen. shares compounds with DAX1 inh-2. HEK293 StAR-luciferase, SF-1 AF2 mutant, luminescence. inhibition, % at 6.8 µM. 2,400 tested, 78% active. AID 652136;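 active means inhibition above the mean of all tested compounds plus 3 SD, cut at about 3% in these data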
Numbers stand for hits; - = inactive; . = not tested or not shown.

SMILES	DAX1 inh-1	ssDAF12 agonist	hgDAF12 agonist	DAX1 inh-2	SMARCA2 act	hcDAF-12 act	DAX1 inh confirm	SF1 mutant ctr
O=C(NC1CCCC1)c1cc2cc(Br)ccc2o1	-	-	-	7.0	-	-	7.8	4.1
CCOc1ccc(C(=O)NC2CCN(S(=O)(=O)c3ccccc3)CC2)cc1	-	-	-	-	-	-	.	.
COc1cccc(NC(=O)NC2CCCCCCC2)c1	-	-	-	4.8	-	-	5.4	4.3
COc1ccc(NC(=O)NC2CCCCCCC2)cc1	-	0.9	13	12	-	5.8	10	5.8
CC12CC3OC3CC1CCC1C2CCC2(C)C1CCC21OCCO1 (stereo not drawn)	-	-	-	-	-	-	.	.
COc1ccc(COC(=O)c2cc([N+](=O)[O-])ccc2N2CCOCC2)cc1F	-	-	-	4.5	-	-	13	-
O=C(NC1CCCCC1)c1ccc2ccccc2c1	4.8	-	-	5.8	-	-	7.5	5.1
COC(=O)[C@]12CCCCC=C1N(Cc1cccc3ccccc13)C(=O)[C@H](CC(=O)NCc1ccc(OC)c(OC)c1)C2	.	-	-	-	-	-	.	.
CCC1CCc2sc(C(=O)NCC3CCCO3)cc2C1 (stereo not drawn)	-	-	11.1	10.0	7.9	-	7.3	3.5
O=C(c1cc(COc2ccc(F)cc2Cl)on1)N1CC2C[C@@H]3CC1C[C@H](C2)C3	-	-	13	5.7	-	-	5.8	-
COc1ccc(OC)c(NC(=O)COC(=O)CCCN=C2NS(=O)(=O)c3ccccc32)c1	-	-	-	-	-	-	.	.
O=C(Nc1ccc2c(c1)OCCO2)c1ccccc1F	-	-	11.1	4.8	-	5.7	13.9	6.2
CCOC(=O)c1c(-c2ccccc2)csc1NC(=O)CCN1CCOCC1	-	-	-	-	-	-	.	.
CCCCn1nnnc1C(c1cc2ccccc2o1)N1CCCN(C(=O)OC(C)(C)C)CC1 (stereo not drawn)	.	-	-	-	-	-	.	.
COc1cccc(C=Cc2nccc3ccccc23)c1OC	-	-	11	6.1	-	-	3.8	-
CC(CN1CCCCC1)OC(=O)c1ccc2c(c1)OCCO2 (stereo not drawn)	-	-	-	-	-	-	.	.
O=C(Nc1nnc(SCC(=O)N2CCCc3ccccc32)s1)c1cccc2ccccc12	-	-	-	-	-	-	.	.
Cc1ccc(C)c(-n2nnc3ccccc3c2=O)c1	-	-	-	-	-	-	.	.
CCN1C[C@@H]2[C@@H]3C(=O)N(C)C(=O)[C@@H]3[C@](CC)(C1=O)N2C(=O)c1ccccc1	-	-	-	-	-	-	.	.
N/C(=N\N=C\c1ccc2c(c1)OCO2)c1nonc1N	-	-	-	6.2	-	5.9	18	9.6
O=C1CCC[C@H]2C[C@H](NCc3ccc(Cl)c(C(F)(F)F)c3)CC[C@]23CCCN13	.	-	-	.	.	-	.	.
Cc1ccc(Cc2c(-c3ccc(Cl)cc3)nc3cc(C)ccn23)cc1	-	-	-	7.2	7.8	-	-	-
O=c1oc(Nc2ccccc2Cl)nc2ccccc12	-	-	11	4.8	-	-	10	3.8
COc1ccc(-c2coc3cc(OC4OC(CO)C(O)C(O)C4O)cc(O)c3c2=O)cc1 (stereo not drawn)	-	-	10.6	11.1	-	-	11.2	5.7
CC1CCN(CCc2nc3cc(NC(=O)COc4ccc([N+](=O)[O-])cc4)ccc3n2C)CC1	-	-	-	-	-	-	.	.
SMILES	DAX1 inh-1	ssDAF12 agonist	hgDAF12 agonist	DAX1 inh-2	SMARCA2 act	hcDAF-12 act	DAX1 inh confirm	SF1 mutant ctr
COC(=O)C(C)Nc1cccc(Br)c1 (stereo not drawn)	-	-	-	-	-	-	.	.
Cc1ccc(C(=O)NCCC(=O)N2CCC3(CC2)NCCc2[nH]cnc23)cc1	-	-	-	-	-	-	.	.
O=C(CSc1n[nH]c(=O)n1C1CC1)Nc1ccccc1	-	-	-	11	-	-	-	-
CCOC(=O)[C@]12CCCC=C1N(Cc1ccc3c(c1)OCO3)C(=O)[C@H](CC(=O)NCc1cccc3ccccc13)C2	.	-	-	6.2	-	-	-	-
O=C(Cn1nnc(-c2ccc3c(c2)OCO3)n1)Nc1ccccc1C(=O)O	-	-	-	4.9	-	-	-	3.1
CCOC(=O)CSC1=NC(=O)/C(=C/c2ccc(OC)cc2)S1	-	.	.	.	.	.	.	.
CCCCC[C@@H](C)N1C[C@H](COCc2ccccc2)Oc2cc(N3CC[C@@H](O)C3)ccc2S1(=O)=O	.	-	-	-	-	-	.	.
O=c1oc(Nc2cccc(Cl)c2)nc2ccccc12	-	-	-	5.4	-	-	10	4.8
CC(C)C(OC(=O)C1=Cc2ccccc2OC1)C(=O)NCC1CCCO1 (stereo not drawn)	-	-	15	5.0	-	-	-	5.2
COc1ccc(-c2nc3c(C)cc(Br)cn3c2CC2CCCCC2)cc1OC	.	-	-	-	-	-	.	.
O=C(NCCO)C1CCN(C(=O)c2ccc(-c3ccccc3)cc2)CC1	-	-	-	-	-	-	.	.
COc1ccc(OC)c(S(=O)(=O)N2CCC(C(=O)N3CCN(c4ccc(F)cc4)CC3)CC2)c1	-	-	-	-	-	-	.	.
CCC(NC(=O)c1ccc2c(c1)c(C)c(C)n2Cc1ccc(Cl)cc1)c1ccccc1 (stereo not drawn)	.	-	-	-	-	-	.	.
CC(=O)Nc1ccc(C(C)=NNC(=O)C2CCCC2)cc1	.	-	-	4.6	-	-	-	-
N/C(=N\OC(=O)/C=C/c1ccccc1)c1ccncc1	-	-	-	-	-	-	.	.
CCOC(=O)NC1CCc2cc(OC)c(OC)c(OC)c2-c2ccc(SC)c(=O)cc21 (stereo not drawn)	-	-	-	5.0	-	-	13.1	-
COc1ccccc1OCC(=O)NNC(=O)CSC(=S)N1CCCC1	-	-	-	5.1	-	-	-	-
c1coc(-c2nn3c(-c4ccco4)nnc3s2)c1	-	-	-	-	-	-	.	.
O=C(O)CC1S/C(=N\N=C2\C(=O)Nc3ccccc32)N(c2ccc(O)cc2)C1=O (stereo not drawn)	-	-	-	-	-	-	.	.
COc1ccc(-c2coc3cc(O)ccc3c2=O)cc1	-	-	-	4.9	-	-	11.0	5.1
CN(C)CCn1c2c(c(SCC(=O)Nc3ccc4c(c3)OCCO4)nc1=O)CCCC2	-	-	-	-	-	-	.	.
c1ccc(CNc2ccc3ccccc3n2)nc1	-	1.0	15	7.9	-	8.0	12	8.2
O=C(/C=C/[C@H]1O[C@@H](n2ccc(=O)[nH]c2=O)[C@H](O)[C@@H]1O)N1CCN(Cc2ccc(F)cc2)CC1	.	-	-	-	-	-	.	.

Bioassay records deposited in PubChem BioAssay by The Scripps Research Institute Molecular Screening Center.
